# The full list was thinned out, with hits kept by preference.
# Methyltransferases: Primary Screen for Target Class Profiling of Small Molecule Inhibitors of Methyltransferases. purified enzyme, MTase-Glo SAH luminescence; active compounds read low. actives 3.9% (n = 25,000). calls only at 40 µM. AID 1745853, 2022; call rule not given here
#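 Each enzyme was assayed with SAM and its substrate. SAH formation detected by MTase-Glo luminescence; single-point 40 uM screen[…].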
# Calls only; . = inactive; + = active, no number; ! = repeats disagree.
SMILES,Methyltransferases
CN1CCC2(C1)CN(Cc1ccccc1)c1ccc(C(=O)N3CCOCC3)cc12 (stereo not given),.
CSc1ccc(CCNC(=O)c2cc3n(n2)CCCN(Cc2ccc(F)cc2)C3=O)cc1,.
COc1ccc(NC(=O)N2CCCC(CN3CCC(C)CC3)CC2)cc1 (stereo not given),.
COc1ccccc1CNC(=O)C1(C)Cn2nc(-c3ccccc3)cc2C(=O)N1c1ccc(Cl)cc1 (stereo not given),.
C[C@]12C[C@@H](O)[C@@H]3C[C@@]1(O[C@@H]1O[C@H](CO)[C@@H](O)[C@H](O)[C@H]1O)[C@]3(COC(=O)c1ccccc1)C(=O)O2,+
O=c1c2ccccc2n2c(=O)n(Cc3ccccc3F)nc2n1CCc1ccccc1,.
COc1cc(/C=C/C(=O)O[C@H]2[C@H](OC(=O)/C=C/c3cc(OC)c(O)c(OC)c3)O[C@H](CO[C@@H]3O[C@H](CO)[C@@H](O)[C@H](O)[C@H]3O)[C@@H](O)[C@@H]2O)ccc1O,+
CN1CCN(CCCN2c3ccccc3Sc3ccc(C(F)(F)F)cc32)CC1,+
O=C(c1cc(O)c(O)c([N+](=O)[O-])c1)c1ccccc1F,+
COCC(=O)N(C)Cc1ccc(F)cc1,.
CC1(C(=O)NC2CCCCC2)Cn2c(cc3sccc32)C(=O)N1CCCN1CCOCC1 (stereo not given),.
CCc1cc2c(cc3n2CC(C)(C(=O)NC2CCC(C)CC2)N(c2cc(C)ccc2C)C3=O)s1 (stereo not given),.
O=C(Cn1ccc2cc(S(=O)(=O)N3CCCC3)ccc21)NCCc1cccs1,.
COc1ccc(CCNc2nc3c(-c4ccccc4)nnn3c3ccccc23)cc1OC,.
Cc1c(Cl)cccc1NC(=O)Cn1c(=O)oc2cc(S(=O)(=O)N3CCCC3)ccc21,.
O=C(Nc1nc2ccccc2n1CCc1ccccc1)c1ccccc1,.
CC(=O)Nc1c2n(c3ccc(F)cc13)CC(C)(C(=O)NC1CCCCCC1)N(CCC(C)C)C2=O (stereo not given),.
CCOCCCNC(=O)N1Cc2c(sc3c2CCCC3)-n2cccc2C1c1ccc(C)cc1 (stereo not given),.
COc1ccc(OC)c2c1cc1n2CC(C)(C(=O)NC2CCCCC2)N(Cc2cccnc2)C1=O (stereo not given),+
CCc1ccc(NS(=O)(=O)c2cc3[nH]c(=O)[nH]c3cc2C)cc1,.
COc1ccc(N2CCN(C(=O)c3ccc4c(=O)nc5c(-c6ccccc6F)n[nH]n5c4c3)CC2)cc1,.
COc1cc(C2Oc3c(OC)cc(CCCO[C@@H]4O[C@H](CO)[C@@H](O)[C@H](O)[C@H]4O)cc3C2CO)ccc1O (stereo not given in full),+
COc1cccc(NS(=O)(=O)c2cc3[nH]c(=O)[nH]c3cc2Cl)c1,.
COCCCNC(=O)C1(C)Cn2nc(-c3ccccc3)cc2C(=O)N1c1ccc(C)c(Cl)c1 (stereo not given),.
C=C[C@H]1[C@H](O[C@@H]2O[C@H](CO)[C@@H](O)[C@H](O)[C@H]2O)OC=C(C(=O)OC)[C@H]1CCOC(=O)c1cc(O)c(O)c(O)c1,+
SMILES,Methyltransferases
Cc1ccc2c(c1)c(-n1cccc1)c1n2CC(C)(C(=O)NC2CCC(C)CC2)N(Cc2ccc(Cl)cc2)C1=O (stereo not given),.
COc1ccc2c(c1)CC(NS(=O)(=O)c1ccc(C)cc1)CO2 (stereo not given),.
COc1ccc(CN2C(=O)c3cc4occc4n3CC2(C)C(=O)NC2CCC(C)CC2)cc1 (stereo not given),.
CCCn1c(=O)c2ccc(Cl)cc2n2c(SCC(=O)Nc3cccc(OC)c3)nnc12,.
CC(C)CNC(=O)c1ccc2c(=O)n(C(C)C)c3nn(CC(=O)Nc4ccc(Cl)cc4)c(=O)n3c2c1,.
Cc1ccccc1S(=O)(=O)NCCn1c(CCc2ccccc2)nc2ccccc21,.
CC1(C(=O)NC2CCCCCC2)Cn2c(cc3occc32)C(=O)N1C1CCCC1 (stereo not given),.
COc1ccccc1CNC(=O)C1(C)Cn2c(cc3ccccc32)C(=O)N1Cc1cccc(Br)c1 (stereo not given),.
CCc1ccccc1N1C(=O)Cn2cccc2C1C(=O)NC1CCCCC1C (stereo not given),.
O=S(=O)(c1ccccc1)c1nnn2c1nc(N1CCCC1)c1cc(Cl)ccc12,.
Cc1nc(Nc2n[nH]c3c2CN(C(=O)NC(CN(C)C)c2ccccc2)C3(C)C)c2sccc2n1 (stereo not given),+
Cn1nc(C2CC2)cc1NC(=O)C(C)(C)C,.
CC(c1ccon1)N(C)C(=O)c1csc2nc(-c3cccc(C(F)(F)F)c3)cn12 (stereo not given),.
O=C(CCc1nnc2n(Cc3ccccc3Cl)c(=O)c3ccccc3n12)N1CCN(c2ccc(F)cc2)CC1,.
C/C=C(/C)C(=O)O[C@H]1C=C(CO)C(=O)[C@H](OC(=O)/C(C)=C/CO)[C@H]1C(C)C,+
CC1(C)[C@@H](O)CC[C@]2(C)[C@H]3CC=C4[C@@H]5C[C@](C)(C(=O)O)CC[C@]5(C)CC[C@@]4(C)[C@]3(C)CC[C@@H]12,+
CCOC(=O)c1cc2n(n1)CC(C)(C(=O)NCc1ccc(C)cc1)N(c1ccccc1CC)C2=O (stereo not given),.
Cc1ccc(Cn2nc3n(C)c(=O)c4ccc(C(=O)NC5CCCCC5)cc4n3c2=O)cc1,.
CC(C)C[C@H](C(=O)O)c1cc(-c2ccc(C(F)(F)F)cc2)cc(-c2ccc(C(F)(F)F)cc2)c1,+

# Bioassay records as filed in PubChem.
